From PubChem BioAssay AID1850 (Southern Research Specialized Biocontainment Screening …, 2009) come the findings set out here.

About 1,000 (0.32%) of roughly 310,000 compounds were called active. How the calls were made is not given here. These entries were drawn from the full list. Results with a measured potency or affinity are listed apart.

The test can be described thus: Inhibition of PhoP regulon, Salmonella typhi GFP reporter cells, confirmation, 4 h (AID 1850).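 Further: 0% = induced wells with vehicle and 100% = uninduced wells.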 Conditions: Salmonella Typhi PhoP-promoter GFP reporter, fluorescence, at 50 µM, hits give high values.
Broadly, the inhibition is the relative decrease from the control value, in per cent. Regarding `CCOc1cc(/C=C2\CCCC(C(=O)C(F)(F)F)=C2O)ccc1O`, the inhibition was -4.72% (inactive).

In the case of `CN(CC(=O)Nc1cccc(F)c1)C(=O)c1ccncc1`, the inhibition is -3.54% (inactive).

With `CCOC(=O)N1CCN(C2CCCN(C(=O)c3ccccc3SC)C2)CC1` (configuration not stated), the inhibition is 4.8% (inactive).

As for `O=C(COc1ccccc1C(=O)c1cnn(-c2ccccc2)c1)Nc1ccccc1`, the inhibition is -4.89% (inactive).

With `COc1cc(OC)cc(C(=O)NNC(=O)c2ccc(S(=O)(=O)N(C)c3ccccc3OC)cc2)c1`, the inhibition is 15.6% (inactive).

As for `Cc1cc(N/N=C/c2ccc(O)cc2O)c2ccccc2n1`, the inhibition is -3.45% (inactive).

For the molecule `COc1ccc(Nc2cc(C)nc3ccccc23)cc1`, the inhibition is 13.4% (inactive).

Consider `Cc1cc(N/N=C/c2ccc(N(C)C)cc2)c2ccccc2n1`, for which the inhibition is 0.75% (inactive).

With `COc1cccc2c(N/N=C/c3ccc(O)c(O)c3)cc(C)nc12`, the inhibition was -4.34% (inactive).

Turning to `Cc1cc(N/N=C/c2ccccc2O)c2ccccc2n1`, the inhibition was -0.61% (inactive).

Consider `Cc1cccc(Nc2cc(C)nc3ccccc23)c1`, for which the inhibition was 5.71% (inactive).

For `Cc1cccc(N2C(=O)C(Oc3ccc(Cl)cc3Cl)C2C(=O)O)c1C` (configuration not stated), the inhibition was -8.69% (inactive).

As to `Cc1nnc(Cn2cnc3c2c(=O)n(C)c(=O)n3C)o1`, the inhibition is 6.26% (inactive).

On to `O=C(COc1ccc(/C=N/NC(=O)c2ccncc2)cc1)Nc1ccccc1`, for which the inhibition was -0.13% (inactive).

On to `CCOC(=O)c1c(-c2ccccc2)oc2ccc(OCC)cc12`, for which the inhibition was -1.51% (inactive).

On to `CCOC(=O)c1c(-c2ccccc2)oc2ccc(OCC(O)CN(C)C)cc12` (configuration not stated), for which the inhibition is -1.17% (inactive).

Regarding `Cc1ccc(-n2ncc3c(SCc4ccccn4)ncnc32)c(C)c1`, the inhibition is -1.44% (inactive).

With `c1ccc(Cn2ccc(-c3cnc(-c4ccccc4)s3)n2)cc1`, the inhibition is 9.82% (inactive).

On to `Nc1[nH]ncc1-c1ccc(Cl)cc1`, for which the inhibition is 9.56% (inactive).

As for `Nc1[nH]ncc1-c1ccc(F)cc1`, the inhibition is -6.64% (inactive).

Turning to `CCc1nnc(NC(=O)Nc2ccccc2OC)s1`, the inhibition is 1.12% (inactive).

Consider `CCc1ccc(N2CC(C(=O)N/N=C/c3cccc([N+](=O)[O-])c3)CC2=O)cc1` (configuration not stated), for which the inhibition was -13.7% (inactive).

For `COc1ccc(N2CC(C(=O)Nc3ccc([N+](=O)[O-])cc3Br)CC2=O)cc1` (configuration not stated), the inhibition is 6.01% (inactive).

As for `CC(C)(C)N/N=C/c1cc(Cl)cc([N+](=O)[O-])c1O`, the inhibition is -7.27% (inactive).

With `COc1ccccc1/C=N/NC(=O)c1cccc(NC(=O)c2ccccc2C)c1`, the inhibition was 8.56% (inactive).

In the case of `Cc1cc(C(=O)N/N=C/c2cc(Cl)cc([N+](=O)[O-])c2O)c2ccccc2n1`, the inhibition is 15.1% (inactive).

As to `COc1ccc(N2CC(C(=O)N/N=C/c3ccc([N+](=O)[O-])cc3)CC2=O)cc1` (configuration not stated), the inhibition is 0.01% (inactive).

Turning to `O=C(N/N=C/c1cc(Cl)cc([N+](=O)[O-])c1O)NC12CC3CC(CC(C3)C1)C2`, the inhibition is 7.74% (inactive).

Take `CCc1ccc(N2CC(C(=O)N/N=C/c3ccccc3)CC2=O)cc1` (configuration not stated): the inhibition was -5.31% (inactive).

As for `CCCCNC(=O)CCn1c(=O)c2ccccc2n(Cc2ccc(Cl)cc2)c1=O`, the inhibition was 5.58% (inactive).

As for `CCOC(=O)C(C)Oc1cccc2c(=O)n(CC(=O)N3CCCc4ccccc43)ccc12` (configuration not stated), the inhibition is 2.67% (inactive).

Consider `COc1ccc(Cn2c(=O)oc3ccc(C)cc32)cc1`, for which the inhibition was 10.7% (inactive).

For the molecule `O=C(CSc1ccccc1)Nc1ccc(N2CCOCC2)c(F)c1`, the inhibition was -2.5% (inactive).

In the case of `Cc1ccc(CC2C(=O)N(C)C(=O)N(C)C2=O)s1`, the inhibition was 5.58% (inactive).

Consider `CCOc1ccc(N(CC(=O)Nc2ccc(OC)cc2)S(=O)(=O)c2c(C)[nH]c(=O)[nH]c2=O)cc1`, for which the inhibition is -6.24% (inactive).

As to `NCCc1nnc(SCC(N)=O)o1`, the inhibition was -11.5% (inactive).

Regarding `O=C(N/N=C/c1cc([N+](=O)[O-])ccc1O)C1CCCCC1`, the inhibition was -0.28% (inactive).

Take `O=C(N/N=C/c1cc([N+](=O)[O-])ccc1O)C1C2CCCCC21` (configuration not stated): the inhibition was -4.14% (inactive).

`O=C(N/N=C/c1cccc([N+](=O)[O-])c1)c1cccc2cc[nH]c12`: the inhibition was -2.43% (inactive).

Turning to `Cc1ccccc1NC(=O)CCC(=O)N/N=C/c1cc([N+](=O)[O-])ccc1O`, the inhibition is -5.84% (inactive).

On to `O=S(=O)(c1ccc(NC(=S)N/N=C/c2ccc(O)c(O)c2)cc1)N1CCOCC1`, for which the inhibition was 9.73% (inactive).

With `Cc1ccc(NC(=O)CCC(=O)N/N=C/c2cc([N+](=O)[O-])ccc2O)cc1`, the inhibition was -3.42% (inactive).

Consider `O=C(N/N=C/c1ccc([N+](=O)[O-])cc1)c1cccc2cc[nH]c12`, for which the inhibition was 20.2% (inactive).

On to `O=[N+]([O-])c1cc(Cl)cc(/C=N/NC(=S)Nc2cc(S(=O)(=O)N3CCOCC3)ccc2Cl)c1O`, for which the inhibition was -3.6% (inactive).

Take `CCOCCCN(C(=O)Cn1nnc(-c2ccc(C)o2)n1)C(C(=O)NCC1CCCO1)c1ccc(F)cc1` (configuration not stated): the inhibition is 5.95% (inactive).

On to `CN(C)/C=C1\C(=O)Oc2ccccc2C1=O`, for which the inhibition was 20.1% (inactive).

Consider `Cn1c(SCc2cccc(F)c2)nnc1-c1cnccn1`, for which the inhibition was -1.53% (inactive).

With `O=C(NCc1cc(C(F)(F)F)cc(C(F)(F)F)c1)C1CC(c2ccccc2F)=NO1` (configuration not stated), the inhibition is -1.16% (inactive).

On to `CCOC(=O)N1CCN(C(=O)c2cc3cc(Cl)ccc3[nH]2)CC1`, for which the inhibition is -18% (inactive).

`CCOC(=O)N1CCN(C(=O)c2cc3cc(F)ccc3[nH]2)CC1`: the inhibition was 7.38% (inactive).

With `CN1CCN(C(=O)c2cc3cc(F)ccc3[nH]2)CC1`, the inhibition was 10.7% (inactive).

Regarding `CN1CCN(C(=O)c2cc3cc(Cl)ccc3[nH]2)CC1`, the inhibition is -3.23% (inactive).

Turning to `COC(=O)c1c(O)cc(C(C)(C)C)n(-c2ccc(F)cc2)c1=O`, the inhibition is -3.64% (inactive).

As to `Cc1ccc(Cn2c(=N)c(C(=O)NC3CCCC3)cc3c(=O)n4ccccc4nc32)cc1`, the inhibition is -16.4% (inactive).

Take `O=C(CCN1CCN(c2ccccc2)CC1)Nc1ccc(Cl)cc1`: the inhibition was 11.6% (inactive).

`O=C(NCCN1CCN(C(=O)c2ccc(Br)cc2)CC1)c1ccc(Br)cc1`: the inhibition was -4.36% (inactive).

As for `COc1ccc(C(=O)CCN2CCN(c3ccccc3F)CC2)cc1`, the inhibition is 8.74% (inactive).

Regarding `O=C(CCN1CCOCC1)c1ccc(Br)cc1`, the inhibition was 24.1% (inactive).

`COc1ccc(C(=O)CCN2CCN(c3ccc(OC)cc3)CC2)cc1`: the inhibition was 11.8% (inactive).

For the molecule `O=C(c1ccc(Br)cc1)N1CCN(Cc2ccccc2)CC1`, the inhibition is -4.12% (inactive).

As for `O=C(CCN1CCN(c2ccc([N+](=O)[O-])cc2)CC1)c1ccc(Cl)cc1`, the inhibition is -10.4% (inactive).

Consider `O=C(CCC(=O)N1CCN(c2ccccc2F)CC1)c1ccc(F)cc1`, for which the inhibition was 4.65% (inactive).
